Laboratory results as given in PubChem BioAssay (NCI).
This is part of a sample that, as a whole, favours compounds with a hit. Of some 79,000 tested, about 15% had one in any assay. No stated cut-off is given here; in the data, active means growth inhibition above about 70%; inactive means the rest.

Tests used:
[1] = NCI Yeast Anticancer Drug Screen. Data for the rad50 strain (AID 155);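 further: 0% = growth of vehicle-only cultures of the same strain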; settings: S. cerevisiae rad50 strain growth inhibition; at 50.0 µM; stronger effect = higher value
Outline: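 Relative growth inhibition (compound vs vehicle) was measured in yeast with a defined repair-gene alteration.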

[2] = NCI Yeast Anticancer Drug Screen. Data for the mec2-1 strain (AID 157); settings: S. cerevisiae mec2-1 strain, at 50.0 µM, stronger effect = higher value
Outline: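 Readout is yeast growth inhibition, normalised to vehicle-treated controls, in the mec2-1 strain exposed to compound.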

[3] = NCI Yeast Anticancer Drug Screen. Data for the sgs1 mgt1 strain (AID 161);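 further: 0% = growth of cultures given vehicle only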; settings: S. cerevisiae sgs1 mgt1 strain, at 50.0 µM, stronger effect = higher value
Outline: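 Growth of a repair-deficient yeast mutant was monitored after compound treatment and expressed as inhibition relative to vehicle-treated cultures.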

[4] = NCI Yeast Anticancer Drug Screen. Data for the cln2 rad14 strain (AID 165);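 further: 0% = growth equal to vehicle treated cultures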; settings: S. cerevisiae cln2 rad14 strain, at 50.0 µM, stronger effect = higher value
Outline: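 Relative to vehicle controls, growth inhibition of compound-treated cln2 rad14 yeast was recorded.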

[5] = NCI Yeast Anticancer Drug Screen. Data for the bub3 strain (AID 167); settings: S. cerevisiae bub3 mutant strain, at 50.0 µM, stronger effect = higher value
Outline: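 Screening used yeast with an engineered genetic alteration affecting cell cycle control. Compound-exposed cultures were compared with vehicle cultures, and reduced growth was taken as inhibition.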

[6] = NCI Yeast Anticancer Drug Screen. Data for the mlh1 rad18 strain (AID 175); settings: S. cerevisiae mlh1 rad18 strain growth inhibition; at 50.0 µM; stronger effect = higher value
Outline: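 Test agents were incubated with a yeast strain of defined genotype (DNA damage repair defect). Inhibition of growth was derived by comparison with vehicle-exposed cultures.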

Measured: growth inhibition

CCCc1c[nH]c(-c2ccc(-c3cc(CCC)c(C=O)[nH]3)s2)c1
inactive: [1] -44.8% | [2] -22.8% | [3] -35.9% | [4] -2.8% | [5] -28.9% | [6] -56.7%

CC(=O)OCC1OC(OCCCc2ccccc2)C(OC(C)=O)C(OC(C)=O)C1OC(C)=O (stereo not given)
inactive: [1] 21% | [2] 5.5% | [3] 6.45% | [4] -47.9% | [5] -65.9% | [6] 24.9%

C=C(C(=C)N1N=NC2C3CCC(C3)C21)N1N=NC2C3CCC(C3)C21 (stereo not given)
inactive: [1] -5.9% | [2] -15.9% | [3] 10.3% | [4] 7.15% | [5] -4.75% | [6] -7.95%

COC(=O)c1ccc(OC(=O)Nc2ccc(C)cc2)cc1
inactive: [1] -7.15% | [2] -9.6% | [3] -8.45% | [4] -9.4% | [5] 13.6% | [6] -6.6%

CCCn1cnc2c(NN=O)ncnc21
inactive: [1] -42% | [2] -13.2% | [3] -51.6% | [4] -23.2% | [5] -9.35% | [6] -45.5%

N#C/C(=C\c1ccccc1Br)C(=O)c1ccccc1
inactive: [1] 15.2% | [2] 6.15% | [3] -3.35% | [4] 11.4% | [5] -12.8% | [6] -14.3%

CC(=O)OC(C(=O)Nc1nncs1)c1ccccc1 (stereo not given)
inactive: [1] 7.05% | [2] -22.9% | [3] 7.25% | [4] 8.05% | [5] 11.2% | [6] 18.1%

O=C(CC(=O)c1ccccc1)Nc1ccc(-c2nc3ccccc3c(=O)[nH]2)cc1
inactive: [1] 20.1% | [2] 10.5% | [3] 19.9% | [4] 1.9% | [5] 19.6% | [6] 27.7%

O=C1OC(C(Cl)(Cl)Cl)Nc2ccccc21 (stereo not given)
inactive: [1] 13.8% | [2] -19.8% | [3] 9.35% | [4] 15.6% | [5] 19.4% | [6] 12.9%

Nc1nc(N)nc(-c2ccccc2NS(=O)(=O)c2ccc([N+](=O)[O-])cc2)n1
inactive: [1] 1.6% | [2] 21.8% | [3] 6.2% | [4] 3.45% | [5] 11.2% | [6] 38.4%

O=C1OC(c2ccc(Cl)cc2)=C/C1=C/c1ccccc1O
inactive: [1] -15.8% | [2] 4.75% | [3] -1.15% | [4] -47.7% | [5] -0.65% | [6] 5.05%

O=C(NCP(=O)(c1ccccc1)c1ccccc1)OCc1ccccc1
inactive: [1] -50.2% | [2] -3.7% | [3] -25.9% | [4] 10.4% | [5] -12.5% | [6] 6.6%

CC1(C)CC(=O)C2=C(C1)NC(SSC1=C(C#N)C(c3ccc(F)cc3)C3=C(CC(C)(C)CC3=O)N1)=C(C#N)C2c1ccc(F)cc1 (stereo not given)
inactive: [1] -22.4% | [2] -12.8% | [3] -12.4% | [4] 55.5% | [5] -26.2% | [6] -25.8%

CCOC(=O)/N=c1/nc2ccn(C)c2c(NC(=O)OCC)s1
inactive: [1] 15.1% | [2] -3.5% | [3] -5% | [4] 11% | [5] 7.9% | [6] -15.8%

N/C(=N\N=C\c1c[nH]c2cc(C(F)(F)F)ccc2c1=O)NO
inactive: [1] -10.9% | [2] -7.45% | [3] 28.4% | [4] 11.1% | [5] 2.9% | [6] 2.25%

COC1CCC2C(C1)C(C1CCCCC1)C1CCCCC1C2C1CCCCC1 (stereo not given)
inactive: [1] -1.1% | [2] 8.05% | [3] -14.6% | [4] -7.25% | [5] -0.9% | [6] -7.65%

N#CCc1ccc(Nc2cc(=O)[nH]c(=O)[nH]2)cc1
inactive: [1] -7.5% | [2] 1.5% | [3] 3.65% | [4] -35.1% | [5] -7.5% | [6] -7.55%

CN(C)c1nnnn1-c1ccccc1
inactive: [1] 5.15% | [2] 5.05% | [3] 12.3% | [4] -21.9% | [5] 9.5% | [6] 0.45%

Cc1cn(C2CC(O)C(CO)O2)c(=O)nc1NCc1cccs1 (stereo not given)
inactive: [1] 0.8% | [2] 2% | [3] -8.55% | [4] -9.15% | [5] -4.55% | [6] 2.95%

CCC(c1ccc(OC)cc1)C1NC(=S)NC1=O (stereo not given)
inactive: [1] 4.05% | [2] -30.1% | [3] 3.2% | [4] 6.45% | [5] 9.55% | [6] 11.6%
